Shown are actives, neighbours in structure and some others; about 32% of the full set was active somewhere.
PostGolgi yeast: phenotypic screen on post-Golgi transport, primary screen | post-Golgi transport phenotypic cell assay | inhibition, % at 10 µM | 98,000 tested, 0.9% active | AID 739, 2007;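 note: yeast cells grown in 1536-well plates; yeast grown about 18 h at 30C before absorbance read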
CYP2C19 inhib: blockers of cytochrome P450 2C19 activity – biochemical, luminescence, ADME assay, primary screen; P33261; 96,000 tested, 21% active; inhibition, % at 5 µM; CYP2C19 Supersomes, luciferin-H EGE luminescence, 30 min;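 active = CYP2C19 inhibition above a set limit at 5 µM in the primary screen, cut at about 50% in these data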;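 note: plate controls were negative control wells for no effect and 2.5 mM tranylcypromine positive control for full effect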
CYP2C9 inh: blockers of cytochrome P450 2C9 activity – biochemical, luminescence, ADME assay, primary screen; inhibition, % at 5 µM; CYP2C9 Supersomes, luciferin-H conversion; 96,000 tested, 20% active; P11712; AID 777, 2007;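 active = blocking of liver enzyme CYP2C9 beyond about 50% at 5 µM, limit read from the data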
Target sequence (P11712 whole entry, looked up): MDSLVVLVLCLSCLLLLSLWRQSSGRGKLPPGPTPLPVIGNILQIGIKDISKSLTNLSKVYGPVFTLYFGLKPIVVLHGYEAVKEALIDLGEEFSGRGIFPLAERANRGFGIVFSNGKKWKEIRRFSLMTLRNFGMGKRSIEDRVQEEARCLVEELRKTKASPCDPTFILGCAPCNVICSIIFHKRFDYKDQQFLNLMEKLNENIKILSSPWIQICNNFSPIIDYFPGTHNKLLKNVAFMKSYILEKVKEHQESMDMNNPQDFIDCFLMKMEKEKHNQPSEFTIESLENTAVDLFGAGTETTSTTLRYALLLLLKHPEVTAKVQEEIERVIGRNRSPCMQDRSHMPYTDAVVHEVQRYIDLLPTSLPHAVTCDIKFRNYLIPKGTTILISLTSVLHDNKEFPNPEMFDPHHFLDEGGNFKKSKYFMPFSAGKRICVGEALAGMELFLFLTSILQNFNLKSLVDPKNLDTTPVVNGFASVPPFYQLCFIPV
CYP2C19 act: human CYP2C19 activators, primary screen, biochemical, luminescence. recombinant CYP2C19, luciferin-H EGE luminescence; stronger effect = higher value; 0 = fully inhibited enzyme, 1 = untreated enzyme. AID 1025, 2008. 96,000 tested, under 10 active. activation factor at 5 µM. Cytochrome P450 2C19 (Homo sapiens), P33261;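 active = activation factor of at least 2 at 5 µM in the primary screen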;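 note: 0 = wells with 2.5 mM tranylcypromine and 1 = vehicle-only wells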
PostGolgi ctrl: growth inhibition of yeast control strain, primary screen, counter-screen for post-Golgi transport modulator project; 98,000 tested, 5% active; efflux-deficient yeast background strain, growth absorbance A615, 16 h; AID 738, 2007; inhibition, % at 10 µM
CYP2C9 act: human CYP2C9 activators, primary screen, biochemical, luminescence; AID 1024, 2008; Cytochrome P450 2C9 (Homo sapiens), P11712; activation factor at 5 µM; 96,000 tested, 1.4% active; recombinant CYP2C9, luciferin-H conversion; stronger effect = higher value; factor 1 = untreated enzyme, 0 = blocked;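 active = activation factor of 2 or more for CYP2C9 at a 5 µM dose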;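 note: 0 = sulfaphenazole-blocked wells and 1 = vehicle-only wells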
Starred values were filed as active, the others as inactive; x = not tested or not shown. Cut-off read from the data, not from the text of the source, unless noted: active = inhibition above about 30%; inactive = the rest.

SMILES	PostGolgi yeast	CYP2C19 inhib	CYP2C9 inh	CYP2C19 act	PostGolgi ctrl	CYP2C9 act
COc1ccc(OC)c(N/C=C2/CCCCC2=O)c1	0.3	31.2	55.1*	0.7	5.9	0.4
COc1cc2c(cc1OC)CN(CC(=O)Nc1ccccc1C#N)CC2	7.0	54.6*	60.3*	0.5	4.6	0.4
O=c1c2cnn(-c3ccc(F)cc3)c2ncn1Cc1ccccn1	3.6	56.3*	33.3	0.4	5.7	0.7
Cc1cc(Cl)c(S(=O)(=O)NC2CCCCC2)cc1OCC(=O)Nc1nncs1	3.4	x	x	x	1.9	x
COc1ccc(C2C3=C(CCCC3=O)Nc3nc(-c4cc(OC)c(OC)c(OC)c4)nn32)cc1OC (stereo not drawn)	32.6*	23.5	49.3	0.8	1.1	0.5
COc1c(Cl)cc(C(=O)Nc2ccccc2C(=O)O)cc1Cl	9.0	4.9	72.8*	1	1.7	0.3
COCC(=O)NCc1ccc2c(c1)OCO2	-8.3	-12.0	-7.3	1.1	3.5	1.1
COc1cccc(C(CC(=O)NCC2CCCO2)NS(=O)(=O)c2ccc(C)cc2)c1OC (stereo not drawn)	-1.3	24.3	23.3	0.8	19.9	0.8
CCOc1ccc(C2C=C(c3ccc(C)cc3)Nc3nnnn32)cc1 (stereo not drawn)	7.9	83.4*	83.9*	0.2	2.0	0.2
CCn1c(C(=O)N2CCc3ccccc3C2)cc2oc3ccccc3c21	-2.3	55.3*	53.1*	0.4	34.4*	0.5
CON/C=C(\C=Nc1ccc(C(F)(F)F)cc1)c1ncc(C(F)(F)F)cc1Cl	8.8	-6.2	0.1	1.1	4.0	1
CN(C)S(=O)(=O)c1cccc(NC(=S)Nc2cc(Cl)cc(Cl)c2)c1	97.1*	45.1	37.6	0.5	84.1*	0.6
CCOC(=O)c1cnn(-c2ccccc2)c1-n1cccc1C(=O)C(=O)Nc1ccc(OC)cc1	-14.5	29.7	79.8*	0.7	14.7	0.2
Cc1cc2n(n1)C(c1ccc3c(c1)OCO3)Nc1ccccc1-2 (stereo not drawn)	19.0	88.2*	69.9*	0.1	15.7	0.3
CC1Cc2cc(-c3csc(NC(=O)Cc4cccs4)n3)ccc2N1S(C)(=O)=O (stereo not drawn)	-28.2	77.0*	91.8*	0.2	24.9	0.1
CC1CN(c2ccc(Oc3ccccc3)cc2)c2nc3c(c(=O)[nH]c(=O)n3C)n2C1 (stereo not drawn)	15.5	-4.8	9.0	1	-6.0	0.9
CN1CCN(S(=O)(=O)c2cccc(S(=O)(=O)c3cccc(S(=O)(=O)N4CCN(C)CC4)c3)c2)CC1	15.6	39.7	80.3*	0.6	-8.1	0.2
CCN(CC)S(=O)(=O)c1ccc(S(=O)(=O)N2CCCC2C(=O)O)cc1 (stereo not drawn)	2.6	-1.3	-4.8	1	-8.5	1
CCn1c(=NC(=O)c2ccc(N3C(=O)CCC3=O)cc2)sc2c(OC)ccc(OC)c21	37.3*	12.5	9.3	0.9	16.4	0.9
COc1ccc(OC)c(S(=O)(=O)Nc2ccc(O)c(Sc3ncn[nH]3)c2)c1	-5.0	80.3*	42.6	0.2	42.8*	0.6
CSc1nnc(-c2cc3c(-c4ccccc4)nn(C)c3s2)n1C	2.1	4.1	15.8	1	-1.3	0.8
CC(=O)Nc1ccc(S(=O)(=O)N(C)CCOCc2ccccc2)cc1	-5.2	55.2*	-99.6	0.4	3.5	2*
O=C(NN1C(=O)c2ccccc2NC1c1ccccc1OCc1ccccc1)c1ccncc1 (stereo not drawn)	-0.6	49.3	32.9	0.5	4.2	0.7
Cc1ccc(OCCN2C(=O)OC(C)(C)C2(C)O)cc1 (stereo not drawn)	-4.6	36.7	10.5	0.6	18.2	0.9
CN(C)c1ccnc(-n2cccc2/C=N/OCc2cccc(F)c2)c1C#N	-4.6	96.6*	46.0	0	7.6	0.5
SMILES	PostGolgi yeast	CYP2C19 inhib	CYP2C9 inh	CYP2C19 act	PostGolgi ctrl	CYP2C9 act
O=C(Nc1ccc(Cl)cc1)OCc1cc(-c2ccccc2Cl)on1	1.2	10.4	-0.5	0.9	7.7	1
c1ccc(-c2nc3ccccc3s2)nc1	-0.7	8.7	-3.5	0.9	8.3	1
COc1ccc(S(=O)(=O)NCCCN2CCOCC2)c2ccccc12	-8.1	97.0*	-86.1	0	21.9	1.9
CCC(=O)N1CCN(c2ccccc2NC(=O)c2ccc(OC)c(Cl)c2)CC1	-0.8	73.5*	81.8*	0.3	-8.6	0.2
O=[N+]([O-])c1cccc(-c2ccc(/C=N/NC(=S)Nc3ccccc3)o2)c1	-12.6	-12.6	-5.7	1.1	48.2*	1.1
COc1cc(/C=C2/S/C(=N/S(=O)(=O)c3ccccc3)NC2=O)c([N+](=O)[O-])cc1OC	-0.6	6.8	99.1*	0.9	7.3	0
CCCCc1c(O)nc(SCC(=O)N2CCOCC2)n(-c2ccccc2C)c1=O	-4.8	-8.7	-12.9	1.1	-5.7	1.1
O=C(O)c1c(Cl)c(Cl)c(Cl)c(Cl)c1C(=O)N1CCCC1	14.7	-4.4	-3.2	1	22.5	1
CC(C)NC(=O)CN1CCN(c2ncccn2)CC1	16.4	10.2	8.3	0.9	2.6	0.9
CCOC(=O)c1c(NC(=O)c2ccoc2C)sc(C)c1C	-2.4	-12.7	-35.4	1.1	5.8	1.4
COc1ccc(C(c2nnnn2Cc2ccccc2)N2CCN(c3ccccc3)CC2)cc1 (stereo not drawn)	x	90.7*	86.1*	0.1	x	0.1
CCN(CC(=O)Nc1c(C(=O)OC)[nH]c2ccccc12)c1ccc2c(c1)OCO2	-6.7	50.2*	70.4*	0.5	12.5	0.3
COC(=O)c1sccc1NC(=O)c1cc(-c2cccc(C)c2)nc2ccccc12	-1.1	-11.4	-12.1	1.1	0.5	1.1
O=C1N=C(N2CCOCC2)S/C1=C/c1ccc(-c2ccccc2Cl)o1	7.4	39.2	19.2	0.6	6.7	0.8
CCOC(=O)c1ccccc1NS(=O)(=O)c1ccc(C)cc1	-10.5	59.7*	-31.4	0.4	19.8	1.3
COc1ccc(N2CCN(c3oc(-c4ccccc4OC)nc3C#N)CC2)cc1	6.8	19.2	0.7	0.8	12.2	1
Cc1nc(SCC(=O)NCc2ccc3c(c2)OCO3)c(C#N)c2c1CCCC2	7.7	84.3*	86.7*	0.2	9.1	0.1
O=C1Cc2ccccc2C(=O)N1CCc1ccccc1	-7.9	51.8*	1.8	0.5	-4.8	1
CC1=CC(C)(C)Nc2ccc(OC(=O)c3ccco3)cc21	5.1	78.0*	-45.6	0.2	7.1	1.5
CCOc1ccccc1OCc1nn2c(COc3ccccc3)nnc2s1	1.3	31.3	-19.7	0.7	25.3	1.2
N#Cc1c(-c2ccco2)nc(SCC(=O)Nc2cccc(Cl)c2)[nH]c1=O	-0.3	60.5*	99.0*	0.4	-10.5	0
O=C(NCC1COc2ccccc2O1)C1CCC(CNc2c(N3CCCCC3)c(=O)c2=O)CC1 (stereo not drawn)	-5.7	33.9	43.8	0.7	1.3	0.6
